Data: PubChem BioAssay (NCI)
About 79,000 compounds went through this panel and 15% of them were active in at least one assay; those are over-represented in the sample as a whole. The source made the active and inactive calls. No stated cut-off is given here; in the data, active means growth inhibition above about 70%; inactive means the rest.

Columns and labels:
[1] = NCI Yeast Anticancer Drug Screen. Data for the wt1 strain (AID 149);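 further: 0% = growth of vehicle-treated wt1 cultures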; settings: S. cerevisiae wt1 strain (SPY 50644) growth inhibition, stronger effect = higher value
Procedure, shortened: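 wt1 strain grown with compound or vehicle; inhibition taken from the growth difference.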

[2] = NCI Yeast Anticancer Drug Screen. Data for the rad50EPP+ strain (AID 151);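 further: 0% = growth of vehicle-treated control cultures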; settings: S. cerevisiae rad50 mutant strain, stronger effect = higher value
Procedure, shortened: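 Strain rad50EPP+; compound exposure; % growth inhibition vs vehicle.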

[3] = NCI Yeast Anticancer Drug Screen. Data for the mgt1 strain (AID 153); settings: S. cerevisiae mgt1 mutant growth inhibition, stronger effect = higher value
Procedure, shortened: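 Read-out: yeast growth inhibition vs vehicle control. Strain mgt1, drawn from a panel altered in DNA damage repair or cell cycle control.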

[4] = NCI Yeast Anticancer Drug Screen. Data for the rad50 strain (AID 155);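 further: 0% = growth of vehicle-only cultures of the same strain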; settings: S. cerevisiae rad50 strain growth inhibition, stronger effect = higher value
Procedure, shortened: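 DNA repair mutant yeast, compound exposure, growth read-out; inhibition is taken relative to vehicle.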

[5] = NCI Yeast Anticancer Drug Screen. Data for the mec2-1 strain (AID 157); settings: S. cerevisiae mec2-1 strain, stronger effect = higher value
Procedure, shortened: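 Cells of the genetically defined mec2-1 yeast strain are incubated with test compound. Inhibition of growth is calculated against vehicle-treated controls.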

[6] = NCI Yeast Anticancer Drug Screen. Data for the rad14 strain (AID 159);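 further: 0% = growth of vehicle-treated control cultures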; settings: S. cerevisiae rad14 strain growth inhibition, stronger effect = higher value
Procedure, shortened: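 DNA repair-defective yeast, compound-exposed; % growth inhibition derived by comparison with vehicle-treated controls.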

[7] = NCI Yeast Anticancer Drug Screen. Data for the sgs1 mgt1 strain (AID 161);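 further: 0% = growth of cultures given vehicle only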; settings: S. cerevisiae sgs1 mgt1 strain, stronger effect = higher value
Procedure, shortened: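 Inhibition of yeast growth, normalised to vehicle-treated controls, is reported for a strain bearing genetic alterations in DNA damage repair.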

[8] = NCI Yeast Anticancer Drug Screen. Data for the CLN2oe strain (AID 163);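 further: 0% = growth of vehicle-only control cultures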; settings: S. cerevisiae CLN2oe strain, stronger effect = higher value
Procedure, shortened: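 Strain altered in cell-cycle control, incubated with compound; growth compared to solvent-treated controls.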

[9] = NCI Yeast Anticancer Drug Screen. Data for the cln2 rad14 strain (AID 165);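 further: 0% = growth equal to vehicle treated cultures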; settings: S. cerevisiae cln2 rad14 strain, stronger effect = higher value
Procedure, shortened: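 The screen exposed genetically defined yeast (cln2 rad14) to test compounds and scored growth inhibition relative to vehicle-treated controls.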

[10] = NCI Yeast Anticancer Drug Screen. Data for the bub3 strain (AID 167); settings: S. cerevisiae bub3 mutant strain, stronger effect = higher value
Procedure, shortened: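 In this screen, a yeast mutant lacking normal mitotic checkpoint function is challenged with compound. Relative growth versus vehicle gives the inhibition value.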

[11] = NCI Yeast Anticancer Drug Screen. Data for the wt2 strain (AID 169);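 further: 0% = growth of vehicle-treated yeast cultures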; settings: S. cerevisiae wt2 strain growth inhibition, stronger effect = higher value
Procedure, shortened: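 Steps: yeast strain treated with compound; growth recorded; inhibition calculated relative to cultures given vehicle alone.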

[12] = NCI Yeast Anticancer Drug Screen. Data for the mlh1 strain (AID 171);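 further: 0% = growth of vehicle-treated control cultures of the same strain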; settings: S. cerevisiae mlh1 strain growth inhibition, stronger effect = higher value
Procedure, shortened: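 Yeast screen: mutant strain plus compound, growth scored against vehicle control wells.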

[13] = NCI Yeast Anticancer Drug Screen. Data for the sgs1 strain (AID 173);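 further: 0% = growth of vehicle-only control cultures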; settings: S. cerevisiae sgs1 mutant, stronger effect = higher value
Procedure, shortened: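 Inhibition of yeast growth served as the measure. The mutant strain was treated with each compound, and growth was normalised to cultures receiving vehicle alone.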

[14] = NCI Yeast Anticancer Drug Screen. Data for the mlh1 rad18 strain (AID 175); settings: S. cerevisiae mlh1 rad18 strain growth inhibition, stronger effect = higher value
Procedure, shortened: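 Compound-treated yeast growth, normalised to vehicle controls. Strain bears defined DNA repair mutations.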

[15] = NCI Yeast Anticancer Drug Screen. Data for the rad18 strain (AID 177); settings: S. cerevisiae rad18 mutant growth inhibition, stronger effect = higher value
Procedure, shortened: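 Inhibition values reflect reduced yeast growth compared with vehicle-treated controls, using a strain engineered with a DNA damage repair defect.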

[16] = at 5.0 µM (retest, dose inferred, filed as 0.5)
[17] = at 50.0 µM (retest, dose inferred, filed as 5.0)

Measured: growth inhibition

COc1ccc(/C=C2\CCc3ccccc3C2=O)cc1OC
inactive: [1]; at 1.2 µM -13% | [1]; at 3.7 µM -2% | [1]; at 11.0 µM -11% | [1]; at 33.0 µM 24% | [2]; at 1.2 µM -24% | [2]; at 3.7 µM -26% | [2]; at 11.0 µM 1% | [2]; at 33.0 µM 32% | [2]; at 100.0 µM 40% | [3]; at 1.2 µM 2% | [3]; at 3.7 µM 5% | [3]; at 11.0 µM 21% | [3]; at 33.0 µM 67% | [4]; at 1.2 µM 3% | [4]; at 3.7 µM -2% | [4]; [16] 36% | [4]; at 11.0 µM -1% | [4]; at 33.0 µM 22% | [4]; [17] 51% | [5]; at 1.2 µM -36% | [5]; at 3.7 µM -8% | [5]; [16] -11% | [5]; at 11.0 µM -22% | [5]; at 33.0 µM 24% | [5]; [17] 66% | [5]; at 50.0 µM 60.3% | [6]; at 1.2 µM -16% | [6]; at 3.7 µM -13% | [6]; at 11.0 µM -20% | [6]; at 33.0 µM 19% | [7]; [16] 37% | [7]; [17] 68% | [8]; at 1.2 µM 21% | [8]; at 3.7 µM 22% | [8]; at 11.0 µM 29% | [8]; at 33.0 µM 37% | [9]; [16] 23% | [9]; [17] 48% | [9]; at 50.0 µM 60.9% | [10]; at 1.2 µM 24% | [10]; at 3.7 µM 29% | [10]; [16] 25% | [10]; at 11.0 µM 51% | [11]; at 1.2 µM -38% | [11]; at 3.7 µM -25% | [11]; at 11.0 µM -28% | [11]; at 33.0 µM 53% | [12]; at 1.2 µM 20% | [12]; at 3.7 µM 29% | [12]; at 11.0 µM 26% | [13]; at 1.2 µM -6% | [13]; at 3.7 µM -26% | [13]; at 11.0 µM -12% | [13]; at 33.0 µM 35% | [14]; [16] 10% | [14]; at 50.0 µM 63.5% | [15]; at 1.2 µM -20% | [15]; at 3.7 µM -10% | [15]; at 11.0 µM -18% | [15]; at 33.0 µM 19%
active: [1]; at 100.0 µM 88% | [3]; at 100.0 µM 89% | [4]; at 50.0 µM 83.3% | [4]; at 100.0 µM 82% | [5]; at 100.0 µM 90% | [6]; at 100.0 µM 80% | [7]; at 50.0 µM 84.8% | [8]; at 100.0 µM 92% | [10]; at 33.0 µM 76% | [10]; [17] 95% | [10]; at 50.0 µM 87.6% | [10]; at 100.0 µM 94% | [11]; at 100.0 µM 91% | [12]; at 33.0 µM 79% | [12]; at 100.0 µM 91% | [13]; at 100.0 µM 93% | [14]; [17] 91% | [15]; at 100.0 µM 88%
